Compound activity (PubChem)
Compounds with a hit are over-represented: about 19% of the library has one in this group of screens.
HT1080-NT tox: kills 2HG-producing HT-1080-NT fibrosarcoma cells | HT-1080-NT fibrosarcoma viability, CellTiter-Glo ATP luminescence, 48 h | Potency, µM (titrated, usually from 46.1 µM), without a hit: at the top dose activity, negative = less viability, hits mostly cytotoxic | actives 1.6% (n = 360,000);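 also: NT is the 2HG producing partner of a matched IDH1 knockdown line; potency is read from the fitted curve at half-maximal effect; 0% = DMSO-treated cells and -100% = media-only wells without cells; nearly all actives have a fitted effect of over 55% in size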
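Compounds were tested in concentration-response format on HT-1080-NT cells for 48 hours at 37 degrees C. Cell viability came from CellTiter-Glo luminescence; curves were classified by r2, response magnitude and activity.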
ELG1 DNA repair: blocks ELG1-dependent DNA repair in HEK293T cells; HEK293T ELG1-luciferase reporter, luminescence, 16 h; DNA damage induced by 5-fluorouridine; actives 2.3% (n = 330,000); Potency, µM (highest dose often 46.1 µM), for inactives: top-dose activity change, negative = inhibition, actives largely listed as inhibitors; also: potency is read from the fitted curve at half-maximal effect; nearly all actives have a fitted effect of over 55% in size
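HEK293T cells expressing luciferase-tagged ELG1 (2,000/well) received 5-Fluorouridine plus compound or DMSO for 16 hr at 37 °C. Luciferase was read by ONE-Glo luminescence after 30 min at room temperature.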
TDP1 cell noCPT: qHTS for Inhibitors of human tyrosyl-DNA phosphodiesterase 1 (TDP1): qHTS in cells in absence of CPT. DT40 Tdp1-/- hTDP1 cells, no CPT, ATP luminescence, 48 h. Potency, µM (doses to about 46.2 µM), for inactives: top-dose activity change, negative = growth inhibition, most hits filed as inhibitors. actives 15% (n = 420,000). AID 686978, 2013; also: potency is read from the fitted curve at half-maximal effect; nearly all actives have a fitted effect of over 55% in size
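Growth kinetics read by CellTiter-Glo luminescence after ≥48 hr at 37 °C. Cells: DT40 Tdp1-/- stably carrying human TDP1, 400 per well, compound exposure in the absence of CPT (DMSO vehicle).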
IL1B secr inh: inhibitors of inflammasome signaling (IL-1 beta secretion); activity change, % at 57.5 µM; actives 4.7% (n = 360,000); THP-1 LPS/ATP IL-1B secretion, AlphaLISA, 16 h; stronger effect = lower value; in the data active = activity change below about -50%; inconclusive = mostly about -30% to -49%
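THP-1 cells pretreated 1 hr with compounds (up to 57.5 uM final), then stimulated with LPS (250 ng/mL final) plus ATP (1.25 mM final); secreted IL-1B measured by AlphaLISA after 16 hr, decreased signal indicating inhibition.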
DT40 TDP1 CPT: DT40-hTDP1 cell growth loss with CPT. chicken DT40 Tdp1-/-;hTDP1 cells + 20 nM CPT, ATP luminescence, 48 h. Potency, µM (titrated, usually from 46.2 µM), for inactives: at the top dose activity change, negative = growth inhibition, actives largely listed as inhibitors. actives 12% (n = 420,000). AID 686979; also: potency is read from the fitted curve at half-maximal effect; nearly all actives have a fitted effect of over 55% in size
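Chicken DT40 Tdp1-/- cells stably complemented with human TDP1 were seeded at 400 cells/well in medium containing 20 nM camptothecin, exposed to pin-transferred compounds, and grown at 37 °C for at least 48 hr. Viability was read as ATP luminescence.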
HT1080 IDH1KD tx: HT-1080 IDH1 knockdown cell toxicity (counter line); HT-1080 IDH1 knockdown viability, ATP luminescence, 48 h; Potency, µM (series often up to 46.1 µM), inactives show at the highest dose activity, negative = toxicity, hits mostly cytotoxic; actives 2% (n = 360,000);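 also: potency is read from the fitted curve at half-maximal effect; 0% = DMSO wells and -100% = cell-free medium wells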
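Using the IDH1-knockdown HT-1080 line run in the same batch and compound series as the NT line, viability after 48 h at 37 °C was determined by CellTiter-Glo luminescence and expressed as % activity.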
An asterisk follows results filed as active; ? = inconclusive; nt = not tested or not shown; [ ] = dose if it differs, or a comment. Unless noted, calls follow the shape of the dose curve; as a rule, active = well fitted curve in the direction sought with a large enough effect; inconclusive = small, poorly fitted or top-dose-only effect, or another doubt; inactive = no such curve, though single readings can be large; an effect the other way counts as inactive or inconclusive. Unless noted, % is scaled to controls: 0 for no effect and ±100 for the full control effect.

SMILES | HT1080-NT tox | ELG1 DNA repair | TDP1 cell noCPT | IL1B secr inh | DT40 TDP1 CPT | HT1080 IDH1KD tx
O=C(N/N=C/c1sc2ccccc2c1O)c1ccccc1 | 8.2µM* | ? | 0.651µM* | 51.3 | 0.92µM* | 2.59µM*
O=C(N/N=C/c1cccc([N+](=O)[O-])c1)c1cc(-c2ccc3c(c2)OCO3)n[nH]1 | 2.3% | 19.0% | -19.8% | 2.5 | -6.5% | -3.0%
C=CCSc1nnc(-c2cc3c(-c4ccccc4)nn(C)c3s2)n1C | -12.1% | ? | ? | -62.0* | ? | -5.4%
O=C(c1ccc(Cl)cc1)N1CCC(c2ccncc2)CC1 | nt | nt | -71.9% | nt | ? | nt
CC(=O)Nc1ccc(Nc2ncnc3c2c(-c2ccccc2)cn3-c2ccc(C)c(Cl)c2)cc1 | nt | nt | 8.2µM* | nt | 9.2µM* | nt
COC1OC2COC(c3ccccc3)OC2C2OC12 (centres undefined) | 9.0% | nt | 14.5% | -17.8 | 13.1% | 14.3%
COc1ccc(CC(=O)OCC(=O)Nc2c(C)n(C)n(-c3ccccc3)c2=O)cc1OC | -0.1%[9.24 µM] | ? | 13.7% | 32.3 | -12.3% | -0.4%
O=C1CC(c2ccco2)Cc2nc(N3CCN(Cc4ccc5c(c4)OCO5)CC3)ncc21 (centres undefined) | -5.9% | ? | -22.8% | 10.0 | -12.5% | -1.3%
CCc1ccccc1NC(=O)C1CCN(c2nc3ccccc3[nH]2)CC1 | nt | nt | -22.2% | nt | -21.3% | nt
Cc1cc(Cl)ccc1OCC(=O)N1CCC(c2nc3ccccc3o2)CC1 | nt | nt | 16.4µM* | nt | ? | nt
COC(=O)Cn1cc(C(=O)C2CC2)c2ccccc21 | 6.9% | 0.7% | -16.9% | -89.1* | -1.1% | 3.6%
COc1ccccc1NC(=O)CN1CCN(c2ccccc2OC)CC1 | -5.3% | ? | ? | 3.7 | -24.9% | -0.2%
CCOc1ccc(CN(CCc2ccc3c(c2)OCO3)Cc2cc(OC)c(OC)cc2OC)cc1 | nt | nt | 14.6µM* | nt | ? | nt
Cc1ccc(S(=O)(=O)N2CCN(CC(=O)NC3CCCc4ccccc43)CC2)c(C)c1 (centres undefined) | -23.4% | ? | ? | ? | -26.8% | -18.6%
CC(C)(C)c1ccc(C(=O)N2CCC(c3nc4ccccc4o3)CC2)cc1 | nt | nt | 14.6µM* | nt | 20.6µM* | nt
N/N=C(/Cc1nc2ccccc2[nH]1)c1ccc([N+](=O)[O-])cc1 | -5.7% | 15.2% | ? | -5.8 | 25.9µM* | -29.2%
Cn1ccc(C(=O)OCC(=O)Nc2ccccc2Cl)n1 | -6.3% | 2.3% | -23.7% | -5.5 | -23.0% | 0.3%
CCOc1cc(/C=C2/C(=O)ON=C2C)cc(Br)c1O | -1.2% | 9.4% | ? | 0.0 | ? | 6.3%
O=C(Nc1ccccc1)c1cccc2c(-c3cccnc3)coc12 | 14.1% | nt | 14.6µM* | -16.7 | 20.6µM* | 15.4%
COc1cc(CNCCN2CCOCC2)ccc1OCc1c(Cl)cccc1Cl | nt | 7.1% | nt | nt | nt | nt
COc1ccc(-c2nnc(Nc3ccc(OC)c(C(N)=O)c3)c3ccccc23)cc1 | nt | nt | 16.4µM* | nt | ? | nt
O=C(Nc1ccccc1C(F)(F)F)c1cc2nc(-c3ccccc3)cc(-c3ccccc3)n2n1 | nt | nt | -13.8% | nt | -13.4% | nt
